PrP UTR inh – suppresses PrP 5' UTR mRNA reporter expression. actives 0.35% (n = 340,000). cell-based PrP 5' UTR mRNA reporter, plate reader. AID 488862. inhibition, % (test concentration not listed); in the data active = inhibition above about 52%; also: 0 = median of the neutral control wells
BH1578 lux ind – induces V. cholerae light production without autoinducers | V. cholerae BH1578 lux reporter, luminescence, 6 h | activation, % at 18.7 µM | actives 0.16% (n = 350,000); in the data active = activation mostly above about 9.7%, no sharp cut-off
PfHsp40 rescue – rescue of PfHsp40-mediated yeast toxicity; S. cerevisiae expressing PfHsp40, growth rescue, ATP luminescence; growth rescue, % at 12.5 µM; actives 0.68% (n = 340,000); in the data active = growth rescue above about 28%, passing the limit was not always enough;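 also: yeast W303a lacking pdr1 and pdr3 grown in galactose medium; growth measured after three days at 30 °C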
PriA SSB inh – inhibitors of Klebsiella pneumoniae PriA binding to SSB C-terminal tail; AlphaScreen SSBct-PriA binding, biotinylated peptide; AID 1272365; actives 0.6% (n = 430,000); inhibition, % at 33 µM; in the data active = inhibition mostly above about 37%, no sharp cut-off; inactive = mostly below about 20%;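 also: plate controls were negative control peptide for no effect and reference peptide for full effect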
3CLpro inhibitor – SARS-CoV 3CLpro protease inhibition; inhibition, % at 6 µM; AID 1706; recombinant SARS-CoV 3CLpro, quenched FRET peptide cleavage; P0C6X7; actives 0.14% (n = 290,000); in the data active = inhibition above about 12%
PrPC surface inh – reduces human prion protein on the cell surface | P04156 | cell surface PrPC, TR-FRET read-out | inhibition, % at 13.8 µM | actives 0.43% (n = 370,000); in the data active = inhibition above about 24%; also: 0% = median of the test wells and 100% = reference compound wells
An asterisk follows results filed as active; i = inactive; / = no result shown; ! = not active in a repeat. Most compounds without a hit are left out; they make up all but 1.6% or so of the library.

SMILES	PrP UTR inh	BH1578 lux ind	PfHsp40 rescue	PriA SSB inh	3CLpro inhibitor	PrPC surface inh
Cc1ccc(C(=O)Nc2ccc(CC(=O)O)cc2)o1	-21	i	-1	-4	0	-5
O=C(COc1ccccc1)Nc1nccs1	-128	i	57*	10	4	8
O=C(COc1cccc(F)c1)Nc1nc(-c2ccccn2)cs1	/	4	/	/	/	0
CC1(C)CC(=NNC(=S)Nc2ccccc2F)c2cc(O)ccc2O1	/	/	/	45*	/	/
COc1cc(COCC2CCN(S(=O)(=O)/C=C/c3ccccc3)CC2)cc(OC)c1	/	/	/	-25	/	/
Cc1ccc(C)c(-c2csc(NC(=O)c3cccc(S(C)(=O)=O)c3)n2)c1	/	/	/	5	/	/
O=S(=O)(c1ccc(F)cc1)N1CCCC1	-22	0	37*	-16	-5	-2
CCC(=O)N1CCc2cc(S(=O)(=O)N(C)c3ccc(OC)cc3OC)ccc21	-7	1	-1	-1	7	5
O/N=C/c1cc(Br)ccc1OCc1ccccc1F	-26	i	721*	/	-5	0
CCN(c1ccc(C(O)(C(=O)OC)C(F)(F)F)cc1)S(=O)(=O)c1ccccc1 (configuration not stated)	-5	i	0	-12	-4	-3
Brc1ccc(Oc2ccc(Br)cc2Br)c(Br)c1	-17	0	0	-9	/	-1
Cc1cccc(S(=O)(=O)NCC2(c3cccs3)CCCC2)c1	/	/	/	-19	/	/
CCOc1cc(-c2nnc(NC(=O)C(c3ccccc3)c3ccccc3)o2)cc(OCC)c1OCC	/	/	/	-14	/	/
O=C(Cn1c(=O)n(CCCCC(=O)Nc2ccccc2)c(=O)c2ccccc21)NCCc1ccccc1	/	/	/	-2	/	/
Cc1nn(C)c(C)c1CNc1ncc2c(=O)n(Cc3ccccc3)c(=O)[nH]c2n1	/	/	/	-13	/	/
COc1cc(S(=O)(=O)NC2CCCCC2C)ccc1Cl (configuration not stated)	-17	-1	-2	-14	5	9
c1ccc2cc(CCO[C@H]3CCCCO3)ncc2c1	30	i	-1	-15	/	-6
CCn1cc(NC(=O)N2CCN(c3cccc(Cl)c3)CC2)c2ccccc21	/	/	/	31*	/	/
O=C(CSc1cccc2cccnc12)N1CCc2ccccc2C1	/	/	/	91*	/	/
O=c1n(CCNS(=O)(=O)c2ccc3c(c2)OCCO3)nc(-c2ccco2)n1C1CC1	/	/	/	-4	/	/
Cc1cc(N(C)C)ccc1N=Nc1ccc(N)cc1	-82	0	4	93*	/	-17
Cc1ccc(C)c(C(=O)O/N=C(\N)c2ccc(Br)cc2)c1	-46	1	502*	i	-3	0
CCCN1CCCc2cc(CCNC(=O)C(=O)Nc3c(C)cccc3C)ccc21	/	/	/	35	/	/
CC(C)(C)OC(=O)NCCCCCNC(=O)c1nc[nH]c1C(=O)NCCCCCNC(=O)OC(C)(C)C	0	2	45*	-6	/	6
Clc1ccc(COC(Cn2ccnc2)c2ccc(Cl)cc2Cl)c(Cl)c1 (configuration not stated)	-18	i	91*	18	0	1
SMILES	PrP UTR inh	BH1578 lux ind	PfHsp40 rescue	PriA SSB inh	3CLpro inhibitor	PrPC surface inh
O=C(NCCC(O)c1ccc2c(c1)OCO2)c1ccc(Cl)s1 (configuration not stated)	/	/	/	37*	/	/
O=C(Cn1c2ccccc2c(=O)c2ccccc21)NN=Cc1cc([N+](=O)[O-])ccc1N1CCCCC1	/	/	/	-4	/	/
CCNc1nc2c(c(=O)n(C)c(=O)n2C)n1Cc1ccc(Cl)cc1	-14	0	0	0	6	12
CSc1ccc(CNC(=O)CSc2nccn2-c2cccc(C(=O)NCc3ccco3)c2)cc1	/	/	/	46*	/	/
O=C1NN(c2ccc(F)c(Cl)c2)C(=O)/C1=C\c1cccc(OC(=O)c2cccs2)c1	-10	-1	85*	-9	2	9
CCn1c(SCC(=O)Nc2nc(-c3ccc(C)cc3)cs2)nnc1-c1ccccc1O	-21	1	86*	1	-4	7
CCOc1ccc(NC(=O)COc2cccc3cccnc23)cc1S(=O)(=O)N1CCCC1	/	0	/	/	/	-1
COc1ccccc1N1C(=O)C(Cl)=C(Nc2ccccc2O)C1=O	-30	0	92*	31	-3	-13
N#Cc1ccc(CN2CCN(C(=O)c3cn(Cc4ccccc4)nc3-c3cccnc3)CC2)cc1	-5	i	0	7	/	-1
Cc1cc(-c2ccccc2)n(-c2cc(NN=Cc3ccccc3O)ncn2)n1	/	/	/	-8	/	/
CC(=O)O[C@H]1[C@@H](O)[C@H](O)[C@H](Oc2c(O)c(C)c3c4c2[C@@H](C)CC[C@@H]4[C@@H](C)C[C@H]3C=C(C)C)O[C@H]1C	-21	0	125*	10	/	-3
CCOc1ccc2ccccc2c1C(=O)Nc1cccc(N2CCCC2=O)c1	/	/	/	2	/	/
NC(=S)NN=Cc1c2ccccc2cc2ccccc12	/	/	/	4	/	/
